The values below come from PubChem BioAssay (EPA / NIEHS).

Experiment [1] concerns the target Peroxisome proliferator-activated receptor gamma (Homo sapiens) (UniProt P37231). As to the kind of experiment: OT_PPARg_PPARgSRC1_0480: Odyssey Thera (OT) 8-hour Protein-Complementation Assay for Peroxisome Proliferator-activated Receptor Gamma / SRC-1 Co-activator (AID 2283387).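 Note: nuclear to cytoplasmic split Venus YFP fluorescence ratio reporting PPARg SRC-1 interaction.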 The essentials:
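Split-YFP (IFP1/IFP2) PPARg/SRC-1 reporter, HEK293T, 37 °C, 5% CO2; 8 h compound; formaldehyde fix + Draq5; high-content imaging, N/C ratio, ≥350 cells/image, positive direction vs DMSO.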

The target is the same in experiment [2]. As to the kind of experiment: OT_PPARg_PPARgSRC1_1440: Odyssey Thera (OT) 24-hour Protein-Complementation Assay for Peroxisome Proliferator-activated Receptor Gamma/ SRC-1 Co-activator (AID 2283388).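 Note: nuclear to cytoplasmic ratio of reconstituted Venus YFP fluorescence in fixed imaged cells.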 The essentials:
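Protein-fragment complementation between PPARg and coactivator SRC-1 was measured by fluorescence imaging in transiently transfected HEK293T cells after 24 h treatment. Signal was quantified as N/C ratio in the 488 nm channel, with DMSO as negative control.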

Experiment [3] concerns the target Retinoic acid receptor RXR-alpha (Homo sapiens) (UniProt P19793). The experiment can be described thus: OT_NURR1_NURR1RXRa_0480: Odyssey Thera (OT) 8-hour HEK293T Protein Complementation Assay for Nurr1/retinoid X receptor (RXR) (AID 2283385). The essentials: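 Gain in fluorescent complementation signal over DMSO, measured 8 hours after chemical dosing of human kidney HEK293T cells, indicated enhanced Nurr1–RXRα association.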

The target is the same in experiment [4]. As to the kind of experiment: OT_NURR1_NURR1RXRa_1440: Odyssey Thera (OT) 24-hour HEK293T Protein Complementation Assay for Nurr1/retinoid X receptor (RXR) (AID 2283386). The essentials:
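Cell-based binding reporter: HEK293T cells, 24 h exposure, fluorescence-detected fragment complementation, DMSO as baseline.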

A short description of experiment [5]: CEETOX_H295R_OHPREG: CeeTox H295R High-throughput Steroidogenesis Assay for OH-Pregnenolone (OHPREG) (AID 2283434; active = hit-call score of the fitted dose curve at least 0.9, where 1 is the maximum; inactive = score below 0.9). The following applies: actives raise or lower the signal. The essentials:
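Secreted 17alpha-hydroxypregnenolone measured by HPLC-MS/MS after liquid-liquid extraction. Human adrenal H295R cells received 48 h forskolin (10 uM) stimulation before 48 h chemical exposure at 0.1% final DMSO; MTT viability in same wells; bidirectional fit against DMSO.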

Experiment [6] can be described thus: CEETOX_H295R_OHPROG: CeeTox H295R High-throughput Steroidogenesis Assay for OH-Progesterone (OHPROG) (AID 2283435; active = hit-call score of the fitted dose curve at least 0.9, where 1 is the maximum; inactive = score below 0.9;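 for AC50: 17alpha-hydroxyprogesterone secreted into medium measured by HPLC-MS/MS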). The following applies: actives raise or lower the signal. Put shortly:
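Human adrenocortical H295R cells, passage 10 or lower, were treated with chemical for 48 h after forskolin priming, and hormone output in the medium was quantified by LC-MS/MS.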

A short description of experiment [7]: CEETOX_H295R_11DCORT: CeeTox H295R High-throughput Steroidogenesis Assay for 11-Deoxycortisol (11DCORT) (AID 2283432; active = hit-call score of the fitted dose curve at least 0.9, where 1 is the maximum; inactive = score below 0.9;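 for AC50: 11-deoxycortisol secreted into the medium measured by LC-MS/MS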). As to conditions: actives raise or lower the signal. Put shortly: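 Steroidogenesis in human H295R cells: 48 h chemical exposure after forskolin priming, 11-deoxycortisol measured by LC-MS/MS.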

Each structure is given as a SMILES string. Inconclusive results are not listed. Calls of active or inactive are those of the source. Rule for the calls, unless noted: active = hit-call score of the fitted dose curve at least 0.9, where 1 is the maximum; inconclusive = response in the unintended direction; inactive = score below 0.9.

Peroxisome proliferator-activated receptor gamma (Homo sapiens), sequence (P37231 whole entry, looked up): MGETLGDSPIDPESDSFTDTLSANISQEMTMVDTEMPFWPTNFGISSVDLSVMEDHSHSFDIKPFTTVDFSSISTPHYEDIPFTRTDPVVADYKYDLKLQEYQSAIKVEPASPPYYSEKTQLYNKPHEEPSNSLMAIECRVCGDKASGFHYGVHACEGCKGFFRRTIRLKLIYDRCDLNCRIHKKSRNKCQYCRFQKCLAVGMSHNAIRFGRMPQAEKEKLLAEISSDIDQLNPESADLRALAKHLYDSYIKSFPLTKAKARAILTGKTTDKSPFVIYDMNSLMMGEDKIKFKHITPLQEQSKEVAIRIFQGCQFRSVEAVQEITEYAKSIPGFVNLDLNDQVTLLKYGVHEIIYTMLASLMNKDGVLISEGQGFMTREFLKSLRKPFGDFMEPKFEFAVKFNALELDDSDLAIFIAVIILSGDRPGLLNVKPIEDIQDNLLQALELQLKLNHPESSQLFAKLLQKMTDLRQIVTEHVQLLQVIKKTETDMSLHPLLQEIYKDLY
Retinoic acid receptor RXR-alpha (Homo sapiens), sequence (P19793 whole entry, looked up): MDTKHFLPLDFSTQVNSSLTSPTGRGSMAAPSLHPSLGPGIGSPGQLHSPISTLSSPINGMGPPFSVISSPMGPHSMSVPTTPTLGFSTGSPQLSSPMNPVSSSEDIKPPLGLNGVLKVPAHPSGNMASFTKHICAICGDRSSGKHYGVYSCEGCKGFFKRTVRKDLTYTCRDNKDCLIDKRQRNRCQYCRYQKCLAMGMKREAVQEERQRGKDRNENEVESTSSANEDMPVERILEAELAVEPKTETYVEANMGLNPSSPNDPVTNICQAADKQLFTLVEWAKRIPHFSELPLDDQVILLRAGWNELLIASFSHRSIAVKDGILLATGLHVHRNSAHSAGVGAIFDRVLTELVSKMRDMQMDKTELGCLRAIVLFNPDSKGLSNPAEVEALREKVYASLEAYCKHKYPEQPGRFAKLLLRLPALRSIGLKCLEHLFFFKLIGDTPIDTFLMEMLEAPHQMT

Turning to `Cc1ccc([N+](=O)[O-])cc1`, the outcome in experiment [1] and in experiment [2] was inactive.
For orientation: AC50 means the concentration at which the activity in the assay is half-maximal. On to `c1ccc2c(c1)-c1cccc3cccc-2c13`, for which the call in experiment [3], in experiment [4], in experiment [1] and in experiment [2] was inactive. Moreover, the figures for the AC50 in experiment [5] and in experiment [6] were 14 µM (active) and 30.7 µM (active), respectively.
As to `Clc1ccc(Cl)c(Cl)c1`, the compound was called inactive in experiment [3], in experiment [1] and in experiment [2].
Take `[O-][Cl+]O`: the call in experiment [1] and in experiment [2] was inactive.
`Cc1ccc(N)c(N)c1`: the outcome in experiment [3], in experiment [7] and in experiment [5] was inactive.
As to `CO[C@@H]1[C@H](OC(=O)NC(=O)CCl)CC[C@]2(CO2)[C@H]1[C@@]1(C)O[C@@H]1CC=C(C)C`, the compound was called inactive in experiment [3], in experiment [1] and in experiment [2].
Regarding `Cc1ccc(N)cc1`, the result in experiment [3], in experiment [1] and in experiment [2] was inactive.
Consider `O=C(Oc1ccc(Br)cc1)N1CCN2CCC1CC2`, for which the compound was classed as inactive in experiment [3], in experiment [1] and in experiment [2]. Further, the figures for the AC50 in experiment [7] and in experiment [6] were 6.83 µM (active) and 12.8 µM (active), respectively.
Regarding `CC(C)(C)OOC(=O)c1ccccc1`, the compound was called inactive in experiment [1] and in experiment [2].
Turning to `OCCCBr`, the compound was classed as inactive in experiment [1] and in experiment [2].
Turning to `COC(=O)Nc1nc2ccccc2[nH]1`, the result in experiment [3], in experiment [1] and in experiment [2] was inactive.
For the compound `CCC12COCN1COC2`, the outcome in experiment [3], in experiment [1] and in experiment [2] was inactive.
As for `Cc1ccc(N=C=O)cc1N=C=O`, the compound was called inactive in experiment [3], in experiment [1], in experiment [2], in experiment [7], in experiment [5] and in experiment [6].
As to `COc1cc(C=O)cc2c1[C@H](COC(N)=O)[C@]1(OC(C)=O)ON2C[C@H]2[C@@H]1N2C(C)=O`, the outcome in experiment [1] and in experiment [2] was inactive.
